The record followed here is the supplement of paper PMC6555819.

What all share (assay): PBM binding z-score (relative to random genomic background probes); higher = stronger binding; sequences stand for … in GC…GCGATTGACAGCGTAGAATGAAGG
For assay [1], the system named is FXR:RXRa (NR concentration 270 nM, RXRa partner concentration 90 nM). In outline: (§1)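 The probes on custom Agilent 4×180K protein-binding microarrays were double-stranded, with 34-nt variable regions bearing direct-repeat seeds, single-nucleotide variants, half-site ablations and random human genomic background sequences. Incubation lasted 1 h with ligand-free nuclear receptor dimers in PBS pH 7.4, 2% milk, 0.02% Triton X-100, 1 mM DTT, 0.2 mg/mL BSA and 0.4 mg/ml salmon testes DNA. Antibodies against each partner (one per run) detected bound dimers, and fluorescence scans were regression-normalized. Binding z-scores take the random background probes as reference.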

For assay [2], the system named is LXRa:RXRa (NR concentration 270 nM, RXRa partner concentration 90 nM). In outline: as §1
In assay [3] the test system is LXRa homodimer (NR concentration 270 nM). In outline:
as §1

Assay [4] relates to LXRb:RXRa (NR concentration 270 nM, RXRa partner concentration 90 nM). A digest of the protocol:
as §1

Assay [5] concerns LXRb homodimer (NR concentration 270 nM). A digest of the protocol:
as §1

Assay [6] has as its system PPARa:RXRa (NR concentration 270 nM, RXRa partner concentration 90 nM). In outline:
as §1

Assay [7] deals with PPARg:RXRa (NR concentration 180 nM, RXRa partner concentration 90 nM). A digest of the protocol:
as §1

Assay [8] deals with PPARg:RXRa 270nM:90nM, anti-RXR (NR concentration 270 nM, RXRa partner concentration 90 nM). In outline:
as §1

Assay [9] deals with PPARg:RXRa 30nM:10nM, anti-RXR (NR concentration 30 nM, RXRa partner concentration 10 nM). In outline: as §1
Assay [10] deals with PPARg:RXRa 90nM:30nM, anti-RXR (NR concentration 90 nM, RXRa partner concentration 30 nM). A digest of the protocol: as §1
The test system of assay [11] is PPARg:RXRa DBDmut IVT, anti-RXR (DBD mutation: RXRa K156A/R161A, NR concentration 270 nM, RXRa partner concentration 90 nM). A digest of the protocol: as §1
Assay [12] deals with PPARg:RXRa IVT, anti-PPARg (NR concentration 270 nM, RXRa partner concentration 90 nM). A digest of the protocol: as §1
Assay [13] relates to PPARg DBDmut:RXRa IVT, anti-PPARg (DBD mutation: PPARg1 K132A/R137A, NR concentration 270 nM, RXRa partner concentration 90 nM). In outline:
as §1

Assay [14] relates to PPARg DBDmut IVT, anti-PPARg (DBD mutation: PPARg1 K132A/R137A, NR concentration 270 nM). A digest of the protocol: as §1
The subject of assay [15] is PPARg homodimer (NR concentration 180 nM). A digest of the protocol:
as §1

Assay [16] concerns PXR:RXRa (NR concentration 270 nM, RXRa partner concentration 90 nM). A digest of the protocol:
as §1

Assay [17] concerns PXR homodimer (NR concentration 270 nM). A digest of the protocol: as §1
The test system of assay [18] is RARa:RXR (NR concentration 270 nM, RXRa partner concentration 90 nM). In outline:
as §1

The subject of assay [19] is RARa homodimer (NR concentration 270 nM). A digest of the protocol:
as §1

Assay [20] relates to RARb:RXRa (NR concentration 270 nM, RXRa partner concentration 90 nM). A digest of the protocol:
as §1

As for CCTACTGGGCCACGAAAGGACATTGATTCAGTGA, the PBM binding z-score in [1] was 0.276; in [2] it was 0.0312; in assay [3], 0.0181; in assay [4], -0.441; in assay [5], -0.67; in [6], 0.738. The PBM binding z-score in assay [7] was 1.63; in assay [8] it was 1.22; in assay [9], -0.124; in assay [10], 0.606; in assay [11] it was 4.98; in [12] it was 5.21. For the same sequence, the PBM binding z-score in [13] was 0.3; in assay [14], -0.299; in assay [15], 0.467; in [16], -0.024; in [17], -0.134; in assay [18] it was 0.342. Besides, the results for the PBM binding z-score in assay [19] and in assay [20] were 0.45 and 1.11, respectively.
Consider GCTGCTAGGTCATCTGATGGTCAGCTAAAGCTCG, for which the PBM binding z-score in [1] stood at 3.98; in assay [2], 3.02; in assay [3], 0.182; in [4], 2.03; in assay [5] it was 0.0879; in [6], 3.39. In addition, the PBM binding z-score in [7] was 1.96; in assay [8], 2.82; in assay [9], 0.263; in assay [10], 1.59; in assay [11] it was 3.87; in [12] it was 3.44. The PBM binding z-score in assay [13] is -0.368; in assay [14], -0.142; in assay [15], 0.777; in assay [16], 1.71; in [17], -0.679; in assay [18], 2.64. The PBM binding z-score in assay [19] was -0.43; in assay [20], 4.07.
Regarding CCTGCTAGGTCAATGGTCATCTAAAGCAGCTCGC, the PBM binding z-score in assay [1] turned out to be 2.9; in assay [2], 2.28; in [3], 0.085; in [4], 1.68; in assay [5] it was 0.00102; in assay [6], 3.22. For the same sequence, the PBM binding z-score came to 4.71 in assay [7]; 5.48 in [8]; 3.24 in assay [9]; 5.52 in assay [10]; 4.11 in assay [11]; 3.89 in assay [12]. The PBM binding z-score in assay [13] was -0.358; in assay [14] it was -0.372; in assay [15], 1.1; in assay [16] it was 1.35; in assay [17], -0.609; in assay [18], 2.05. The PBM binding z-score was -0.14 in [19] and 3.75 in [20].
GATACAGGGTCAGCTAGAGGCCAGAGTATGGAAA: the PBM binding z-score is 4.81 in [1]; 2.75 in assay [2]; -0.32 in assay [3]; 2.6 in [4]; -0.659 in [5]; 4.53 in assay [6]. Moreover, the PBM binding z-score in assay [7] is 3.81; in [8] it was 3.35; in assay [9], 0.742; in [10], 2.06; in assay [11], 1.03; in [12], 2.29. The PBM binding z-score is 0.139 in [13]; 0.0351 in assay [14]; 3.5 in [15]; 3.49 in assay [16]; -0.262 in assay [17]; 4.85 in [18]. Moreover, the PBM binding z-score in assay [19] is 0.574; in [20] it was 4.22.
GCTTACGGGTCAAAGGTTATCGCATGAATAGAAT: the PBM binding z-score came out at 7.98 in [1]; 5.85 in assay [2]; 0.561 in assay [3]; 5.81 in assay [4]; 0.413 in [5]; 6.94 in assay [6]. Moreover, the PBM binding z-score in [7] was 11.7; in [8], 9.26; in assay [9], 8.55; in assay [10], 10.3; in [11] it was 5.17; in [12], 6.06. Moreover, the PBM binding z-score was 0.968 in [13]; 0.942 in assay [14]; 2.75 in assay [15]; 6.19 in [16]; 0.364 in assay [17]; 8.16 in assay [18]. Besides, the PBM binding z-score in assay [19] was determined as 0.571; in assay [20], 4.76.
As for AGTCAAAGTTCAGCTAGGTAACGTAAGATATGCT, the PBM binding z-score in assay [1] turned out to be 3.9; in [2], 3.86; in assay [3], 1.68; in [4], 1.91; in [5], 0.177; in assay [6], 3.34. In addition, the PBM binding z-score in assay [7] turned out to be 4.61; in [8] it was 4.73; in assay [9], 2.11; in assay [10], 4.07; in assay [11], 0.153; in assay [12] it was 2.1. The PBM binding z-score was 0.968 in assay [13]; 0.836 in assay [14]; 1.67 in [15]; 3.01 in [16]; 1.8 in assay [17]; 2.29 in assay [18]. The PBM binding z-score in assay [19] was 1.19; in assay [20], 4.37.
In the case of CCTGCTACGTCAATGGTCAGCTAAAGCAGCTCGC, the PBM binding z-score in assay [1] was -0.5; in assay [2], -0.409; in assay [3] it was -0.45; in assay [4] it was -0.531; in [5] it was -0.36; in assay [6], -0.295. In addition, the PBM binding z-score was -0.37 in assay [7]; -0.498 in assay [8]; -0.833 in [9]; -0.566 in [10]; 0.218 in [11]; -0.566 in assay [12]. Moreover, the PBM binding z-score in assay [13] was -1.15; in assay [14], -0.483; in assay [15] it was -0.41; in [16], -0.469; in assay [17] it was -0.413; in [18], -0.14. In addition, the PBM binding z-score is -0.629 in [19] and 0.0938 in assay [20].
